From the supplement of paper PMC11732987, “Enantioselective OTUD7B fragment discovery through chemoproteomics screening and high-throughput optimisation” (Communications Chemistry, 2025)

Legend:
Assay in all cases: log2 ratio of Biotin-Ahx-Ub-VS probe labelling (fragment/DMSO); higher = less target engagement (more negative = stronger competition), active = hit call of the paper (q ≤ 0.05, log2 ratio ≤ -1)
Conditions in all cases: compound concentration: 200 uM; treatment time: 3 h
ALG13 = biological target: T1, ALG13 (UniProt Q9NP73)
T1 sequence (whole entry): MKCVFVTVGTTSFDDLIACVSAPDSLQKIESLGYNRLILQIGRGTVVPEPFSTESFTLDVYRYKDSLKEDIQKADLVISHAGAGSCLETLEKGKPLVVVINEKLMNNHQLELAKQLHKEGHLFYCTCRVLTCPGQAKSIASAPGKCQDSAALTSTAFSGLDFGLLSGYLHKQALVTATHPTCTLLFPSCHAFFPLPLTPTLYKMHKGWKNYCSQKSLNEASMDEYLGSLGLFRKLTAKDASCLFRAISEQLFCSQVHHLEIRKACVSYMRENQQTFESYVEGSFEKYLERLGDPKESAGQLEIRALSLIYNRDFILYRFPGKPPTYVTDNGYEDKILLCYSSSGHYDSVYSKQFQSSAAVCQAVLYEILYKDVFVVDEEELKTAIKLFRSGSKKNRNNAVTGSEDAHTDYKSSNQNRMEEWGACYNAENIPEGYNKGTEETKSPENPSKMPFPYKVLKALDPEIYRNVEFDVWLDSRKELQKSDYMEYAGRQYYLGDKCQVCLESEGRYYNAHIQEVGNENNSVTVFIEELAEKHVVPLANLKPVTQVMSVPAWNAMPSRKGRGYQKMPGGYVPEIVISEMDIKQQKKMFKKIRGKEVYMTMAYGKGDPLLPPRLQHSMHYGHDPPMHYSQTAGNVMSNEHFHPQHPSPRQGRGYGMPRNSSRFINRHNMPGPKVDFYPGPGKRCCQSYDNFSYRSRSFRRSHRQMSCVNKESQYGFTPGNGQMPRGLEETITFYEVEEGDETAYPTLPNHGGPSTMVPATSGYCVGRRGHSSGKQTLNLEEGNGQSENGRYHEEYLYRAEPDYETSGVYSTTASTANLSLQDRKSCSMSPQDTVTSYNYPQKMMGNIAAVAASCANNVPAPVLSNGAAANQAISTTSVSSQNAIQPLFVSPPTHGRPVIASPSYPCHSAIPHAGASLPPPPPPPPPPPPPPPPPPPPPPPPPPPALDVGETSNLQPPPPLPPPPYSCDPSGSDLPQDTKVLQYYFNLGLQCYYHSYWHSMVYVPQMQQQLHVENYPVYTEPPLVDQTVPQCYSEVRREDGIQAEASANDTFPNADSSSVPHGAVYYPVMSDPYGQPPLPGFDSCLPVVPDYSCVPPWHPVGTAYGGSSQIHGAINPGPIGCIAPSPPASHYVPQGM
In short: (§1)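 HEK293T lysate, 495 µg per sample in Tris/CHAPS/IGEPAL buffer with protease inhibitors, was treated in triplicate with fragment at 200 µM or vehicle for 3 h and then with Biotin-Ahx-Ub-VS at 0.5 µM final for 1 h. Labelled DUBs were NeutrAvidin-enriched, digested with LysC and trypsin, and run by diaPASEF LC-MS/MS. Spectronaut label-free quantities were global-median-normalised, and values are average log2 fragment/vehicle ratios by unpaired t-test on proteins with ≥2 unique peptides.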

ATXN3 = ATXN3 (UniProt P54252)
ATXN3, sequence (P54252 whole entry): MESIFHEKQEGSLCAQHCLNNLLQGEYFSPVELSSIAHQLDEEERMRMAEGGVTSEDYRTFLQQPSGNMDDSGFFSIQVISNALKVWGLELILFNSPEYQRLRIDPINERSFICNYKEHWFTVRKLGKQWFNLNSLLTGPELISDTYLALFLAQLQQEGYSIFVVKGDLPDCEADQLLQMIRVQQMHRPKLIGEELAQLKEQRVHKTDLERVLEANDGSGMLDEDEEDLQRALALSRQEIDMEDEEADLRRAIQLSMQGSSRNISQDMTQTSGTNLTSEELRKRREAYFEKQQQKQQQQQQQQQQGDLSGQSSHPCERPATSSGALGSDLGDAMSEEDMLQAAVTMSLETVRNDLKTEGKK
In short: as §1

BAP1 = biological target: T2, BAP1 (UniProt Q92560)
T2 sequence (whole entry): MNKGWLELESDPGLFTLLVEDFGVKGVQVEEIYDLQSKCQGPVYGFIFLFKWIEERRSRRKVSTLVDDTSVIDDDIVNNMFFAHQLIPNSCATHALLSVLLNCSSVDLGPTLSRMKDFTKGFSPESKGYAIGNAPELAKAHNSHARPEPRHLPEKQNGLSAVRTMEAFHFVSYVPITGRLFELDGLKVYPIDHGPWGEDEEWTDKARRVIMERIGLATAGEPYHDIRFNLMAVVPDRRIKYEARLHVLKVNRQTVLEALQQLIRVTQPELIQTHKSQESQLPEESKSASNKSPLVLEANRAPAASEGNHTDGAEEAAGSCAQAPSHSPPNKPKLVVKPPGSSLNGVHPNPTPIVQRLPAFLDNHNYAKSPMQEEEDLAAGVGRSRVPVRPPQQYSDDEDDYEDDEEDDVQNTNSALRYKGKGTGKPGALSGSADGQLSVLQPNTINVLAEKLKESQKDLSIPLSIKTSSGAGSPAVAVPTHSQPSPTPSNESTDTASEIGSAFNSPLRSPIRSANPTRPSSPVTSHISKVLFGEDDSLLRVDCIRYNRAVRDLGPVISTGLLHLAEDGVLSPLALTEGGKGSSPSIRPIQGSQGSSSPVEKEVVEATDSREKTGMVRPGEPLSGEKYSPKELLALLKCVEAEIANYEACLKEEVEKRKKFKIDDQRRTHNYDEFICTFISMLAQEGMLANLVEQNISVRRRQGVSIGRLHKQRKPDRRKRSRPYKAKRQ
In short: as §1

EIF3F = EIF3F (UniProt O00303)
EIF3F, sequence (O00303 whole entry): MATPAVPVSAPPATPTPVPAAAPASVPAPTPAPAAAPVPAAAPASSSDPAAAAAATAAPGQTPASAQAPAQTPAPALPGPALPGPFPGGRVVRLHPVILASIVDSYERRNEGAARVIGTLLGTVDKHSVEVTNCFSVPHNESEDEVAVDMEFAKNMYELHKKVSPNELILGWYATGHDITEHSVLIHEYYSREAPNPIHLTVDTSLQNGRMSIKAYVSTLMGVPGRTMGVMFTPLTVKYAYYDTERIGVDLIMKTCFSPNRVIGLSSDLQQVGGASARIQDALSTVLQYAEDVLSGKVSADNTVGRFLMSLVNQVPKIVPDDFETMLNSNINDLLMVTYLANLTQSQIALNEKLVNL
In short: as §1

EIF3H = EIF3H (UniProt O15372)
EIF3H, sequence (O15372 whole entry): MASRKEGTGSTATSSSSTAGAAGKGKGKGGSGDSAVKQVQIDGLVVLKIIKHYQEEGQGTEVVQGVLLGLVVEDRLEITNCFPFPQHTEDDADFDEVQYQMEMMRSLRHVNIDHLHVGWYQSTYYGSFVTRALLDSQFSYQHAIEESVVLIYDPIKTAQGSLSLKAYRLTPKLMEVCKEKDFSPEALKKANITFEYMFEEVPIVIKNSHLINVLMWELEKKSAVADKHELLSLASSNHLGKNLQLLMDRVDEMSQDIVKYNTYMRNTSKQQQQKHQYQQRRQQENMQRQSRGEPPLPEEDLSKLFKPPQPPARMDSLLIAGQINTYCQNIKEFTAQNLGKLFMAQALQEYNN
In short: as §1

FAM105A = biological target: T3, FAM105A (UniProt Q9NUU6)
T3 sequence (whole entry): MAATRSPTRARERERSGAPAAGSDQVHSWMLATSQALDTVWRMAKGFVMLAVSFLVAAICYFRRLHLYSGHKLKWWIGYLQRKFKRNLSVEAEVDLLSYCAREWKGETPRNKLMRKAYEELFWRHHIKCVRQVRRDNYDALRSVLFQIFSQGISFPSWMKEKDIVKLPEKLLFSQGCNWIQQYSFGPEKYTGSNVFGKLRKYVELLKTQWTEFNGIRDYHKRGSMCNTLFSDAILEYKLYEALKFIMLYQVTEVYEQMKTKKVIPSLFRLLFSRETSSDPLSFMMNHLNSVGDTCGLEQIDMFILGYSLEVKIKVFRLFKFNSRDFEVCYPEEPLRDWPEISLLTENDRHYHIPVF
In short: as §1

OTUB1 = OTUB1 (UniProt Q96FW1)
OTUB1, sequence (Q96FW1 whole entry): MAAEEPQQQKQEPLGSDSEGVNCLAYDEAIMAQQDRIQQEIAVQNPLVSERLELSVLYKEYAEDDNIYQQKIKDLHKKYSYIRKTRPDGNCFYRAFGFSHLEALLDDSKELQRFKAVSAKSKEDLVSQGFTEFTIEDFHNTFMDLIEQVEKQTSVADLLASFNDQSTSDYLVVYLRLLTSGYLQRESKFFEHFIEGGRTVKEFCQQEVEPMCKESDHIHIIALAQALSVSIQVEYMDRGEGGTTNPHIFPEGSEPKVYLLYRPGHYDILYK
In short: as §1

OTUD4 = biological target: T4, OTUD4 (UniProt Q01804)
T4 sequence (whole entry): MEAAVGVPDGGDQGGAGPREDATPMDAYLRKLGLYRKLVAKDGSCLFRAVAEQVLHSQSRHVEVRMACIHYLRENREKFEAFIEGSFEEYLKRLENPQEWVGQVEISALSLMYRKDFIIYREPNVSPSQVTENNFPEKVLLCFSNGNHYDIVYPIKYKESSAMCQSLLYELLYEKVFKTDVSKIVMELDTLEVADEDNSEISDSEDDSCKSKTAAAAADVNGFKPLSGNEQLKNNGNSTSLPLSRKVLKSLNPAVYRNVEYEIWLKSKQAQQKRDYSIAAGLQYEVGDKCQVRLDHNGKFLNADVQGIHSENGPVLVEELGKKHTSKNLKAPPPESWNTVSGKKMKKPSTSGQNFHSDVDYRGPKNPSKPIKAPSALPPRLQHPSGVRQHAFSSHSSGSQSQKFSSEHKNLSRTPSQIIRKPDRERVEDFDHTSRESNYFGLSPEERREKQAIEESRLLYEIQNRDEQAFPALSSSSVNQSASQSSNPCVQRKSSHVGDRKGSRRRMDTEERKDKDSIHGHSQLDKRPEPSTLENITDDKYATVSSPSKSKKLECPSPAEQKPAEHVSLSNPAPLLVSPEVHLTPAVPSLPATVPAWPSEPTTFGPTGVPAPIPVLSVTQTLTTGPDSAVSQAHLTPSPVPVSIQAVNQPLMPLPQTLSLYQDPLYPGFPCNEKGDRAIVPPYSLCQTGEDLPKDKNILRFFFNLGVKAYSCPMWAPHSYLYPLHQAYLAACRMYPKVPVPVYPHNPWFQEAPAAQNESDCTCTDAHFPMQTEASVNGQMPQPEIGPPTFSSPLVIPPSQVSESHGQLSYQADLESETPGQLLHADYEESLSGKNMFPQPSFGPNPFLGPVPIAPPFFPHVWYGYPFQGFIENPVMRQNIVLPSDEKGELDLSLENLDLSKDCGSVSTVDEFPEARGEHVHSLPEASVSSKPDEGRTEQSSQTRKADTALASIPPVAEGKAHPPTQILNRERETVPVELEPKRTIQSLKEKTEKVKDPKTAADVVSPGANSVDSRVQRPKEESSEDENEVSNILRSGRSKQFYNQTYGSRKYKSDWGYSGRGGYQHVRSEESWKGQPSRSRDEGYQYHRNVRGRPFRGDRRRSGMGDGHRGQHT
In short: as §1

OTUD5 = biological target: T5, OTUD5 (UniProt Q96G74)
T5 sequence (whole entry): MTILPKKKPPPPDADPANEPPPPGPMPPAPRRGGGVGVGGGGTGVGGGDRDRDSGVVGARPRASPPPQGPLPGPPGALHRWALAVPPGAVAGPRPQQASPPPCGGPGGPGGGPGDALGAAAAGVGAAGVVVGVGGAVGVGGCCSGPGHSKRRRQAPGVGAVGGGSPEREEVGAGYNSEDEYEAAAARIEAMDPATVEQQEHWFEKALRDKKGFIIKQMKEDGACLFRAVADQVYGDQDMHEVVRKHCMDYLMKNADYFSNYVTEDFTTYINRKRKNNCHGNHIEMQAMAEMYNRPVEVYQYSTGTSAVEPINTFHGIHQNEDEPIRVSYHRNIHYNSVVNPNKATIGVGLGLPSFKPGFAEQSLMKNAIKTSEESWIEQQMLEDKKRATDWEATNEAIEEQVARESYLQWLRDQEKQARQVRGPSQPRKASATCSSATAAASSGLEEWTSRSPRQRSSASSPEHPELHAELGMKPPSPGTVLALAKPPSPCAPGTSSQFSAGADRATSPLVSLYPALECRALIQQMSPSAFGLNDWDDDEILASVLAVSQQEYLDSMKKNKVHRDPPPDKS
In short: as §1

Measured: log2 ratio of Biotin-Ahx-Ub-VS probe labelling

O=C(CCl)NCC(=O)N1CCCC1
inactive: ALG13 0.0112 | ATXN3 -0.179 | BAP1 -0.409 | EIF3F -0.198 | EIF3H 0.0708 | FAM105A -0.573 | OTUB1 -0.202 | OTUD4 -0.278 | OTUD5 -0.231
